# KDM5B inh = inhibitors of human KDM5B histone demethylase. AID 1347165. Potency, µM (titrated, usually from 57.7 µM), actives largely listed as inhibitors. Q9UGL1. KDM5B demethylase, FDH-coupled NADH fluorescence (FDH is formaldehyde dehydrogenase). 2.6% of 220,000 active; active = well fitted inhibition curve with a large enough effect; inconclusive = small, poorly fitted or top-dose-only effect; inactive = no such curve, though single readings can be large or run the other way; note: nearly all actives have a fitted effect of over 70% in size
# Target sequence (Q9UGL1 whole entry, looked up): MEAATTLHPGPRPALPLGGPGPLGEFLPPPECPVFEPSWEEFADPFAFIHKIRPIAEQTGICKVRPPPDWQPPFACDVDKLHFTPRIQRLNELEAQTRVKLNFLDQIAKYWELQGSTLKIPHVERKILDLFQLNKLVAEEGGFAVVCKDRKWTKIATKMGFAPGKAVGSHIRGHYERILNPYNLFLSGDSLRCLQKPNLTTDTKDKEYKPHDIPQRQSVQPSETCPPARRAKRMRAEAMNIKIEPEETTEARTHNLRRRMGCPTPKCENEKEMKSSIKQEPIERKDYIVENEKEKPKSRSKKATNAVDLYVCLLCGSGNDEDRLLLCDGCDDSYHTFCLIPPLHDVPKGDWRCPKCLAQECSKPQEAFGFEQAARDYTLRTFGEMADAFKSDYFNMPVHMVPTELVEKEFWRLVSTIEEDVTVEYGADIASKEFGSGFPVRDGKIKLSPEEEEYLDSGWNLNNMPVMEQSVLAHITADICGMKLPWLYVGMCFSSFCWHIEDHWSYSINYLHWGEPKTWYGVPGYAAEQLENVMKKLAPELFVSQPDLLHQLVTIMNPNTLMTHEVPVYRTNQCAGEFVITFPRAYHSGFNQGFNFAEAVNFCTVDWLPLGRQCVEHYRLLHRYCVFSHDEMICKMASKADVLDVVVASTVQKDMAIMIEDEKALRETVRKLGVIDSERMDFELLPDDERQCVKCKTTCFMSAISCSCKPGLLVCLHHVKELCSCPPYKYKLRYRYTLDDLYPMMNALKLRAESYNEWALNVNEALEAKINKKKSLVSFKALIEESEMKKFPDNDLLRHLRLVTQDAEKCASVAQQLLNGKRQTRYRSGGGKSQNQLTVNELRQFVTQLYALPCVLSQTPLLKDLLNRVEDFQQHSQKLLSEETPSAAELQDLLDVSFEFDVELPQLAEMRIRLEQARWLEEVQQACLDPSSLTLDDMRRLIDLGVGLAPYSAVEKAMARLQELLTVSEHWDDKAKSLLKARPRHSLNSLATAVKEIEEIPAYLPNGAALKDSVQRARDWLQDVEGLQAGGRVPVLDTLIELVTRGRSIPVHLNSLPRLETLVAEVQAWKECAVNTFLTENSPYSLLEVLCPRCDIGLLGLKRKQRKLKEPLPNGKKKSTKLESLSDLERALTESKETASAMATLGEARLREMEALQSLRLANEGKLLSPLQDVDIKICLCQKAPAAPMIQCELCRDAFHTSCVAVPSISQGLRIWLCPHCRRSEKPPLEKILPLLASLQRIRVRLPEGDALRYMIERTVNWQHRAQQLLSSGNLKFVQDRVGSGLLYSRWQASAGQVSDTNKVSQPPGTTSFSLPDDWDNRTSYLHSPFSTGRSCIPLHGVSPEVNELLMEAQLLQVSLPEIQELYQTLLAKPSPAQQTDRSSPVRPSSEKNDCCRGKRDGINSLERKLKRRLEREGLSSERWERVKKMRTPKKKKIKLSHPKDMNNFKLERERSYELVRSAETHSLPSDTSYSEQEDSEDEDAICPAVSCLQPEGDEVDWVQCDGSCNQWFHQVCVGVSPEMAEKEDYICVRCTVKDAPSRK
#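 qHTS format, multiple compound concentrations. Buffer 50 mM HEPES pH 7.5/0.01% Tween-20; 200 nM KDM5BΔAP final; 10 min compound preincubation; substrate-mix levels 12.5 µM peptide, 25 µM α-KG, 0.25 mM NAD⁺; 30 min RT; ΔRFU.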
# IP6K1 inhibitor = inhibitors of human IP6K1; Q92551; IP6K1 kinase, ADP-Glo luminescence, 2 h; active compounds read low; activity change, % (series mostly up to about 58 µM); 0.81% of 140,000 active; AID 1645851; in the data active = activity change below about -25%
#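 ADP-Glo luminescence measures ADP made by human IP6K1 during a 2 h RT reaction with ATP/IP6 (mix at 1.3 mM/130 uM); top library doses 57.5 and 19.1 uM final.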
# A number is an active result; . = inactive; ? = inconclusive; / = not tested or not shown; ! = not active in a repeat. An excerpt weighted towards active compounds, which were near 2.8% of everything screened.
SMILES,KDM5B inh,IP6K1 inhibitor
Fc1cnc(N2CCCC(OCc3cccnc3)C2)nc1N1CCOCC1 (stereo not drawn),28.2µM,.
COc1ccccc1-c1nnc([C@H]2CCN(Cc3ccccc3O)C2)o1,?,.
O=C(c1cnc2c(O)cccn2c1=O)N1CCC2(CC1)OCCCC2O (stereo not drawn),32µM,.
O=C(c1cc2cc(Br)ccc2o1)c1cc(F)ccc1F,.,/
COc1ccccc1NC(=O)c1c(C)oc2ccn(Cc3ccc(F)cc3)c(=O)c12,31.6µM,.
Cc1ccc2cccc(OCCNC(=O)C3NCCc4[nH]cnc43)c2n1 (stereo not drawn),14µM,.
Cc1ccc(Cl)c(C(=O)N2CCC(=O)N(CC3CC3)C(C(C)C)C2)c1 (stereo not drawn),.,.
CCn1ccc(C(=O)N2c3ccccc3CC2c2nc(C(C)C)no2)n1 (stereo not drawn),25.1µM,.
CCOC(=O)COc1ccc2cc(-c3ccccc3)c(=O)oc2c1,.,/
O=C(CN1CCC(C(=O)N2CCOCC2)CC1)N1CCN(c2ccccc2)CC1,.,/
Cc1ccc(S(=O)(=O)N2CCN(C(=O)c3cc4cc(Cl)ccc4nc3C)CC2)c(C)c1,.,/
c1cc(-c2cc3c(ccn3Cc3ccncc3)c(N3CCOCC3)n2)c2[nH]ncc2c1,25µM,.
CCn1c(=O)c2ccnn2c2ccc(C(=O)NCCCOC(C)C)cc21,32µM,.
O=C(NC1CCN(c2cc(-c3ccc(F)cc3)[nH]n2)CC1)c1ccc(OC(F)(F)F)cc1,.,.
CCn1cc(-c2nc3c([nH]2)CC(C)(C)CNC3=O)cn1,.,.
COc1ccc(-c2nc(C)c(C)cc2C#N)c2cccnc12,31.6µM,.
Cc1c(CN2C[C@@H](CN(C)CCO)[C@@H](CO)C2)[nH]c2c(Cl)cccc12,.,.
CC(C)c1nc(N2CCCCCC2)ncc1C(=O)O,28.2µM,.
Cc1occc1C(=O)N[C@@H]1CN(c2ncccn2)C[C@H]1CO,?,.
Cc1cc(F)ccc1NC(=O)c1ccc2c(c1)n(Cc1cccc(F)c1)c(=O)c1ccnn12,.,.
CC(C)n1cc2cc(C(=O)N3CCN(c4ccc(F)cc4)CC3)sc2c1,?,.
CC(NC(=O)c1cc(-c2ccccn2)nc2ccccc12)c1ccncc1 (stereo not drawn),.,/
CC(C)(C)c1ccc(C(=O)N/N=C/C2CC3CCC2C3)cc1 (stereo not drawn),.,/
Cc1ccc(Cn2c(-c3cccc(Cl)c3)nc(C)c(CCO)c2=O)cc1,?,.
O=C(NC1CCc2nnc(C3CC3)n2CC1)c1ccc2ccccc2n1 (stereo not drawn),?,.
SMILES,KDM5B inh,IP6K1 inhibitor
N#CC1CCN(C(=O)c2nc(-c3cccc(C(F)(F)F)c3)c3ccccn23)CC1,14µM,.
NC(=O)Cc1c[nH]c2ncc(-c3ccccc3Oc3ccccc3)cc12,?,.
COc1ccc(CN2CCCC23Cc2ccccc2CNC3=O)c(O)c1 (stereo not drawn),.,.
CC(C)NC(=O)c1cc(-c2ccccc2F)cc2c1OCCN2Cc1cccnc1,22µM,.
COc1ccccc1CCNC(=O)C1CC(=O)N(c2n[nH]c3cccc(F)c23)C1 (stereo not drawn),22µM,.
Cc1ccc(C(=O)C(=O)O)cc1C,/,.
O=[S+]([O-])(c1ccccc1)c1nnn2c1nc(N1CCC(F)CC1)c1ccccc12,?,.
CC(C)NC(=O)c1nc(-c2cccc(C(F)(F)F)c2)c2cnccn12,32µM,.
Cc1ccc(-c2cc(N3CCCN(C(=O)c4ccccc4C)CC3)n[nH]2)cc1C,?,.
O=C(N[C@@H](Cn1cc(Cl)c(=O)[nH]c1=O)C(=O)O)c1cccc(F)c1,.,.
Cn1cc(-c2ccc(O)c(F)c2)c2nc(COc3ccc(Cl)cc3)cn2c1=O,20µM,.
CC1(CCCCc2ccccc2)COc2ccc(C(=O)NCc3cccnc3)cc2N1 (stereo not drawn),28µM,.
OC(Cc1ccccc1)c1ccc2c(c1)CN(Cc1ccc(OC(F)F)cc1)CCO2 (stereo not drawn),.,.
COc1ccc(-c2cc(-c3ccc4c(c3)C(=O)NC4)cn3cncc23)cc1,?,.
Cc1ccc(-c2cc(N3CCCN(C(=O)CCc4ccccc4)CC3)n[nH]2)cc1C,15.8µM,.
Cc1cccc(NC(=O)c2cc3n(n2)CC(c2ccc(Cl)cc2)OC3)c1 (stereo not drawn),?,.
Fc1ccccc1-c1nnc(SCc2ccccc2Br)n1C1CC1,.,/
COc1cccc(NCc2nnc(C(=O)N3CCC[C@@H]3c3cccc(F)c3)n2-c2ccccc2)c1,.,.
Fc1ccc2nc([C@H]3CCN(C4CCC4)C3)[nH]c2c1,?,.
Cc1ccc(N(Cc2nnc(SCC(=O)c3cc(C)n(C4CC4)c3C)n2C)S(C)(=O)=O)cc1,.,/
COCc1cn2c(=O)n(C)cc(-c3ccc(OC)nc3)c2n1,.,.
COc1cc(-c2ccc(C(F)(F)F)cn2)cc2c1OCCNC2,25µM,.
COc1ccc(OC)c(NC(=O)c2cc3c(N4CCSCC4)nc(C)cn3n2)c1,.,.
CSc1ccc(CN2CCN(C/C=C/c3ccccc3)CC2)cc1,.,/
Cn1c(=O)c2c([nH]c(=O)n2C)n(Cc2ccccc2)c1=O,.,/
SMILES,KDM5B inh,IP6K1 inhibitor
C[C@H]1[C@@H]2[C@@H](O)C([C@H](C)C(=O)N(C)Cc3ccccc3)CC[C@@]2(C)CC[C@@H]1NC(=O)c1ccncc1 (stereo partly drawn),.,.
CS(=O)(=O)N1CCCC(C(=O)NCCCN2CCCc3ccccc32)CCNC(=O)CC1 (stereo not drawn),31.6µM,.
COc1ccc(C(=O)N2CCCC(c3nc(CCOCC4CCCC4)no3)C2)cc1F (stereo not drawn),.,.
CN1CCOc2c(C(=O)NCc3cccnc3)cc(-c3ccc(O)c(F)c3)cc21,?,.
CC(C)(C)CC(=O)N1CC[C@H]2CC(=O)N(CCN3CCNC3=O)CC[C@H]2C1,.,.
COc1ccc(CC(=O)N2CCN(c3nccc(Nc4ccc(OC)cc4)n3)CC2)cc1,/,.
O=C1CC(c2ccccc2)N(C(=O)CC2CCCCC2)CCCCCCN1 (stereo not drawn),.,.
Cc1ccc(-c2ccc3nnc(CNC(=O)c4cccn4C)n3n2)cc1C,.,.
CCCN(CC1CCOC1)C(=O)c1c(F)cccc1Cl (stereo not drawn),.,.
COc1ccc(-c2cc(-c3ccc(OC)nc3)cn3cncc23)cc1,.,.
C[S+](=O)([O-])N1CCC(Cn2ccc3c(N4CCOCC4)nc(-c4cccc5[nH]ccc45)cc32)CC1,.,.
COC(=O)CNC(=O)c1cc(-c2cccc(OC)c2)nc2c1cnn2C,/,.
Cc1cc(=O)[nH]c(CCNc2nc(-c3ccncc3)nc3c2c(C)nn3C)n1,20µM,.
O=C([C@H]1C[C@@H](O)[C@H](O)[C@@H]2N=C(Nc3ccc(Cl)cc3)S[C@@H]21)N1CCOCC1,.,.
Cc1ccccc1Cc1c(C)nc2c(C(=O)N3CCC(Cc4nncn4CC4CC4)CC3)cnn2c1C,25µM,.
Cc1cc(-c2cc3c(ccn3C)c(C(=O)NCc3c(C)cc(C)[nH]c3=O)n2)ccn1,.,.
CCCc1noc(-c2ccn3c(CNC(=O)c4ccccc4F)nnc3c2)n1,8.9µM,.
COc1cc(Cl)c(C)cc1NS(=O)(=O)c1cc(-c2n[nH]c(=O)c3c2CCCC3)ccc1C,.,/
O=C(c1ccc(F)cc1Cl)N1Cc2cnn(Cc3ccc(F)cc3)c2C1,?,.
NC(=O)COc1cccc(C(=O)N2CCC3(CC2)OCCCC3O)c1 (stereo not drawn),.,.
Cc1nn(Cc2ccccc2)c(C)c1[C@@H]1C=C[C@@H](NS(C)(=O)=O)C1,.,.
COc1nc(-c2ccc(OC)c3ncccc23)ncc1F,31.6µM,.
COc1ccccc1NC(=O)c1cc2c(N3CCSCC3)nc(C)cn2n1,28µM,.
